58 compounds from PubChem BioAssay AID1578 (Sanford-Burnham Center for Chemical Genomics, 2009) can be followed below.

In all, about 290,000 compounds went through this assay and about 3,000 (1%) were called active. Rule as the data show it: active = inhibition mostly above about 36% (no sharp cut-off); inactive = mostly below about 34%. The entries come from a sample that favours actives as a whole.

The assay in a line: inhibition of NOD1-driven NF-kB reporter – cell-based, luminescence, uHTS, primary screen (AID 1578).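 Also: HEK-293T reporter cells stimulated with the NOD1 agonist gamma-tri-DAP.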 The settings on record: NOD1-driven NF-kB luciferase reporter cells, at 4 µM, hits give high values. For orientation: In a reporter assay the amount or activity of a reporter protein is the signal.
As a reminder, the inhibition is the change of the read-out against control, counted positive when it falls. For `COc1ccc(-c2noc(C3CCCN(C(=O)c4cccc(F)c4)C3)n2)cc1` (stereo not drawn), the inhibition is -12.2% (inactive).
For `Cc1ccccc1OCc1nc2ccccc2c(=O)n1/N=C/c1ccco1` the value was 31.5% (inactive); for `O=C(/C=C\Nc1ccccc1Br)c1ccc2c(c1)OCO2`, 59.6% (active); for `CCOC(=O)C1CCN(S(=O)(=O)c2cccc3nonc23)CC1`, -27.8% (inactive).
For `CCOc1cc(/C=N/O)ccc1OCc1ccc([N+](=O)[O-])cc1` the value was -20.2% (inactive).
As for `C=CCNC(=S)N/N=C/c1ccc(C(F)(F)F)cc1`, the inhibition is 52.7% (active).
Take `CC(=O)c1cc2c(cc1NC(=O)CCn1cccc1)OCO2`: the inhibition was 5% (inactive).
For `COc1cc2c(cc1OC)C(c1ccc(-c3ccc(Cl)cc3Cl)o1)=NCC2` the value was 58.8% (inactive); for `CC(C)Nc1ncnc2ccc(Br)cc12`, 87.6% (active); for `O=c1c2c([nH]c3ccccc13)C(=C1CCCC1)CC2`, 2.8% (inactive).
For `COC(=O)COc1cccc2c(=O)n(CC(=O)NCCc3ccccc3)ccc12` the value was -38.1% (inactive).
For `CSc1ccc(/C=N/Nc2cccc(C(=O)O)c2)cc1` the value was 83.8% (active).
For `O=C(CN1CCOCC1)N/N=C/c1ccc(-c2cccc(Cl)c2Cl)o1`, the inhibition is -9.3% (inactive).
For `O=C(N/N=C/c1ccc([N+](=O)[O-])cc1)c1cc2ccccc2o1` the value was 2.4% (inactive); for `O=[N+]([O-])/C=C/c1ccc2c(ccn2Cc2ccccc2)c1`, -4.4% (inactive).
For `Cc1cc(-c2ccc(C)c(S(=O)(=O)N3CCN(c4ccccn4)CC3)c2)on1` the value was -13% (inactive); for `CC(C)N1C/C(=C/c2cccnc2)C(=O)/C(=C/c2cccnc2)C1`, 49.5% (inactive); for `O=C(/C=C/c1ccco1)c1ccccc1O`, -22.5% (inactive).
For `COc1ccc(C(C)C)cc1S(=O)(=O)N1CCC(C(=O)NCc2cccnc2)CC1` the value was -9.3% (inactive); for `CCCCOCCCNc1ncnc2c1[nH]c1ccccc12`, 65.9% (active); for `COc1ccc(C2c3cc(OC)c(OC)cc3CCN2C(=O)c2ccccc2)cc1OC` (stereo not drawn), -31.9% (inactive).
Take `CC(C)c1ccccc1OCC(=O)Nc1ccc2[nH]ncc2c1`: the inhibition is 47.7% (active).
For `CCN1CNC(=S)N(c2cccc(C)c2)C1` the value was -5.8% (inactive); for `O=C(Nc1ncccc1Cl)c1ccccc1F`, -31.4% (inactive); for `COc1ccc(C(=O)C2CCCN(C(=O)COc3ccc(C(C)=O)cc3)C2)cc1F` (stereo not drawn), -21.9% (inactive).
For `CNS(=O)(=O)c1cc(N(C)S(=O)(=O)c2ccc(C)cc2)c(C)cc1C` the value was -1.6% (inactive); for `N#Cc1cc(NC(=O)c2ccc(F)cc2)c(=O)n2c1[nH]c1ccccc12`, 67.8% (active).
For `Cc1ccc(C(=O)n2c(N)nc3ccccc32)cc1` the value was 41.2% (active); for `Cc1ccc(N2C(=O)/C(=C/c3cccnc3)SC2=S)cc1`, 56.2% (inactive).
Take `Oc1ccc(Nc2nc(-c3ccc(O)cc3)cs2)cc1`: the inhibition was -23.2% (inactive).
For `N#C/C(=C\c1ccc([N+](=O)[O-])cc1)c1ccccn1` the value was -27.2% (inactive).
For `CCOC(=O)N1CCc2c(sc(NC(=O)C3=COCCO3)c2C(N)=O)C1` the value was -29.7% (inactive); for `CC1(C)CC(=O)C=C(Nc2cc(-c3ccccc3)[nH]n2)C1`, -25.9% (inactive); for `O=C(O)CCCN1C(=O)/C(=C/C=C/c2ccco2)SC1=S`, 23.3% (active).
Take `CN(C)C(CNc1ncccn1)c1ccccc1` (stereo not drawn): the inhibition is -14.6% (inactive).
For `CCOC(=O)C1=C(C)N(c2ccccc2)C(=O)NC1c1cccc([N+](=O)[O-])c1` (stereo not drawn) the value was -25.4% (inactive); for `C(=N\Nc1ccc2ccccc2n1)/c1ccc2c(c1)OCCO2`, 71.8% (active).
For `Oc1ccc(NC(=S)N=Nc2c(O)[nH]c3ccccc23)cc1` the value was -25.5% (inactive); for `CCCCNC(=S)N(C)/N=C/c1ccccc1F`, 12.5% (inactive); for `O=C(CN1CCN(c2ccc(F)cc2)CC1)Nc1cc(C(F)(F)F)ccc1Cl`, -11.8% (inactive).
For `COc1cc(O)c(C(=O)/C=C/c2ccccc2)c(OC)c1` the value was 1.3% (inactive).
Consider `O=C(Nc1ccccc1)Nc1cc([N+](=O)[O-])ccc1F`, for which the inhibition was -17.9% (inactive).
For `COc1ccc(NC(=O)CN(C)C(=O)c2ccc3c(c2)S(=O)(=O)N=C2CCCCCN23)cc1` the value was -22% (inactive).
Regarding `COc1ccc(CCNC(=O)c2cc3sccc3n2C)cc1OC`, the inhibition was 5.4% (inactive).
For `O=C(O)C(Cc1ccccc1)N1C(=O)/C(=C/c2cccs2)SC1=S` (stereo not drawn) the value was 3% (inactive); for `Cc1cc(NC(=O)c2ccc(Br)o2)ccc1NC(=O)c1ccco1`, -55.3% (inactive).
For `CC(C)C(NS(=O)(=O)c1cccc2nsnc12)C(=O)NC1CCCCC1` (stereo not drawn) the value was -5.2% (inactive); for `Cc1cccc(S(=O)(=O)Nc2ccc(-c3nc4ccc(C)cc4s3)cc2)c1`, -35.8% (inactive).
Take `O=C(O)CCn1cc(/C=C/C(=O)c2ccc(Cl)cc2)c(-c2ccc(Br)cc2)n1`: the inhibition was 52.9% (inactive).
For `C=CCN(C(=O)CSc1nc2[nH]ncc2c(=O)n1-c1ccccc1OC)c1ccccc1` the value was -29% (inactive).
For `CCN(CC(=O)Nc1c(F)cccc1F)C(=O)c1n[nH]c2ccccc12`, the inhibition is -21.6% (inactive).
For `CCS(=O)(=O)c1ccc2c(c1)N(S(C)(=O)=O)CC(C(=O)NCc1ccccc1OC)O2` (stereo not drawn) the value was 10.4% (inactive); for `O=C(Nc1nc(-c2ccc(Br)cc2)cs1)c1cccnc1`, -26.9% (inactive); for `c1ccc(-c2nc3ccccc3[nH]2)cc1`, -1.5% (inactive).
For `CCCCNc1ccc(C(CC(N)=O)NC(=O)Cc2ccc(Br)cc2)cc1[N+](=O)[O-]` (stereo not drawn) the value was -9.3% (inactive); for `COc1ccc(S(=O)(=O)N2Cc3ccccc3CC2C(=O)N2CCOCC2)cc1` (stereo not drawn), 3.2% (inactive).
For `COc1ccc(C2NC(=O)NC3=C2C(=O)CCC3)cc1` (stereo not drawn) the value was -30.7% (inactive).
Turning to `COc1cccc(N2CCN(C(C)C(=O)NC34CC5CC(CC(C5)C3)C4)CC2)c1` (stereo not drawn), the inhibition is -31.5% (inactive).
